Results published in PubChem BioAssay (NCATS).
“And” between values parts separate entries of the source, which are not always exact repeats. Equal values may be shown once. Inconclusive results are not listed. The source made the active and inactive calls. Calls come from the whole dose curve; as a rule, active = well fitted curve in the direction sought with a large enough effect; inconclusive = small, poorly fitted or top-dose-only effect, or another doubt; inactive = no such curve, though single readings can be large; an effect the other way counts as inactive or inconclusive.

Experiments:
[1] = qHTS Assay for Identifying Gametocytocidal Compounds (AID 743244);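 note: actives lower the fluorescent signal which means gametocytes are killed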; settings: P. falciparum 3D7 stage III-V gametocytes, alamarBlue, 72 h; max response: active compounds read low
In short: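 3D7 gametocytes, stages III–V, 20,000/well; cpd 72 h, 37 °C/5% CO2; + alamarBlue 24 h; fluor. Ex 525/Em 598.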

[2] = qHTS assay to identify small molecule inhibitors of chordoma cells - UCH-1 (AID 1259355); note: nearly all actives have a fitted effect of over 55% in size
In short: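 A 48hr growth-inhibition format: each drug tested at 15 concentrations together with added auranofin, camptothecin, doxorubicin, rubitecan and topotecan, with cell viability quantified as CellTiter-Glo luminescence.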

[3] = qHTS assay to identify small molecule inhibitors of chordoma cells - UCH-2 (AID 1259356); note: series mostly up to about 46 µM
[4] = P-glycoprotein substrates identified in KB-8-5-11 adenocarcinoma cell line, qHTS therapeutic library screen (AID 1346987); settings: outcome: dose series up to 44.5 µM unless noted; note: nearly all actives have a fitted effect of over 65% in size
In short: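 In this qHTS, P-gp-rich KB-8-5-11 cells received library compounds across a concentration range. Viability was quantified by luminescence after 72 h at 37 degree C.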
% is set by controls: 0 for no effect and ±100 for the full control effect.

NC(=O)CC[C@@H]1NC(=O)[C@H](Cc2ccccc2)NC(=O)[C@H](Cc2ccc(O)cc2)NC(=O)[C@@H](N)CSSC[C@@H](C(=O)N2CCC[C@H]2C(=O)N[C@@H](CCCN=C(N)N)C(=O)NCC(N)=O)NC(=O)[C@H](CC(N)=O)NC1=O
inactive: max response [1] -1.4% and -14.5% | Potency [2] | Potency [3] | Potency [4]

CC(C)=CCC/C(C)=C/CC/C(C)=C/CC/C=C(\C)CC/C=C(\C)CCC=C(C)C
inactive: max response [1] -7.41% and 5.06% | Potency [2] | Potency [3] | Potency [4]

CC[C@H](C)[C@@H]1NC(=O)[C@H](Cc2ccc(O)cc2)NC(=O)[C@@H](N)CSSC[C@@H](C(=O)N2CCC[C@H]2C(=O)N[C@@H](CC(C)C)C(=O)NCC(N)=O)NC(=O)[C@H](CC(N)=O)NC(=O)[C@H](CCC(N)=O)NC1=O
inactive: max response [1] 0.419% | Potency [2] | Potency [3] | Potency [4]

Cc1ccc(C(C)(C)c2ccc(C)cc2)cc1
inactive: max response [1] 17% | Potency [2] | Potency [3] | Potency [4]

COc1ccc(/C=N/NC(=O)c2ccncc2)c(C(=O)O)c1OC
inactive: max response [1] 9% | Potency [2] | Potency [3] | Potency [4]

C[C@@H](O)[C@H]1C(=O)N2C(C(=O)[O-])=C(SC3Cn4cnc[n+]4C3)[C@H](C)[C@H]12 (stereo not given in full)
inactive: max response [1] -4.53% | Potency [2] | Potency [3] | Potency [4]

COc1ccc(/C=C/C(=O)OCCC(C)C)cc1
inactive: max response [1] 3.66% | Potency [2] | Potency [3] | Potency [4]

COC(=O)[C@@H](N)CS
inactive: max response [1] 0.957% | Potency [2] | Potency [3] | Potency [4]

O=C(O[C@H]1CN2CCC1CC2)N1CCc2ccccc2[C@@H]1c1ccccc1
inactive: max response [1] 5.85% | Potency [2] | Potency [3] | Potency [4]

Nc1nc(=O)n([C@@H]2CS[C@H](CO)O2)cc1F
inactive: max response [1] 4.32% | Potency [2] | Potency [3] | Potency [4]

C[C@H](N)C(=O)N[C@@H](C)P(=O)(O)O
inactive: max response [1] 2.87% | Potency [2] | Potency [3] | Potency [4]

O=C1CC[C@@H](C(=O)N[C@H]2C[C@@H]2c2ccccc2)N1
inactive: max response [1] -4.02% | Potency [2] | Potency [3] | Potency [4]

CC(=O)N[C@@H]1C(O[C@H]2O[C@H](C(=O)O)C(O)[C@H](O)[C@H]2O)[C@H](O)[C@@H](CO)O[C@H]1O[C@@H]1C(C(=O)O)O[C@@H](O[C@H]2[C@H](O)[C@@H](CO)OC(O)[C@@H]2NC(C)=O)[C@H](O)[C@H]1O (stereo not given in full)
inactive: max response [1] -1.86% | Potency [2] | Potency [3] | Potency [4]

CO/N=C(\C(=O)N[C@@H]1C(=O)N2C(C(=O)[O-])=C(C[n+]3ccc(N)n3CCO)CS[C@H]12)c1csc(N)n1
inactive: max response [1] -6.21% | Potency [2] | Potency [3] | Potency [4]

COc1cc(S(C)=O)ccc1-c1nc2ncccc2[nH]1 (stereo not given)
inactive: max response [1] 11.9% | Potency [2] | Potency [3] | Potency [4]

CC/C=C\C/C=C\C/C=C\C/C=C\C/C=C\C/C=C\CCC(=O)O
inactive: max response [1] -1.97% | Potency [2] | Potency [3] | Potency [4]

NCCCC[C@H](N)C(=O)O
inactive: max response [1] 5.86% | Potency [2] | Potency [3] | Potency [4]

O=P(O)(O)OC[C@H](O)CO
inactive: max response [1] -1.62% | Potency [2] | Potency [3] | Potency [4]

NC(=O)OCC(O)COc1ccc(Cl)cc1 (stereo not given)
inactive: max response [1] 9.36% | Potency [2] | Potency [3] | Potency [4]

O=C(OCc1ccccc1)c1cccnc1
inactive: max response [1] -1.85% | Potency [2] | Potency [3] | Potency [4]

C=CC[N@@+]12CC[C@@]34c5ccccc5N5/C=C6/[C@H]7C[C@H]8[C@@]9(CC[N@@+]8(CC=C)C/C7=C/CO)c7ccccc7N(/C=C(/[C@@H](C[C@@H]31)/C(=C\CO)C2)[C@H]54)[C@@H]69
inactive: max response [1] 4.55% | Potency [2] | Potency [3] | Potency [4]

C[C@@H]1O[C@@H]1P(=O)(O)O
inactive: max response [1] -12.6% | Potency [2] | Potency [3] | Potency [4]

O=C1CCC(=O)N1CO
inactive: max response [1] -5.34% | Potency [2] | Potency [3] | Potency [4]

CO[C@H]1C=CO[C@@]2(C)Oc3c(C)c(O)c4c(O)c(cc(O)c4c3C2=O)NC(=O)/C(C)=C\C=C/[C@H](C)[C@H](O)[C@@H](C)[C@@H](O)[C@@H](C)[C@H](OC(C)=O)[C@@H]1C
inactive: max response [1] -6.86% | Potency [2] | Potency [3] | Potency [4]

O=C(O)Cc1nn(Cc2ccc(Br)cc2F)c(=O)c2ccccc12
inactive: max response [1] -4.01% | Potency [2] | Potency [3] | Potency [4]

C=CCN1CCCC1CNC(=O)c1cc(S(N)(=O)=O)cc(OC)c1OC (stereo not given)
inactive: max response [1] -2.17% | Potency [2] | Potency [3] | Potency [4]

Nc1nc(NC2CC2)c2ncn([C@@H]3C=C[C@@H](CO)C3)c2n1
inactive: max response [1] 15.8% | Potency [2] | Potency [3] | Potency [4]

O=C1c2c(O)cccc2[C@H]([C@@H]2O[C@H](CO)[C@@H](O)[C@H](O)[C@H]2O)c2cc(CO)cc(O)c21
inactive: max response [1] -5.95% and -4.23% | Potency [2] | Potency [3] | Potency [4]

C=C1[C@@H]2CC[C@@H](C2)C1(C)C
inactive: max response [1] -12.4% | Potency [2] | Potency [3] | Potency [4]

COc1ccc(C[C@H](C)NC[C@@H](O)c2ccc(O)c(NC=O)c2)cc1
inactive: max response [1] -5.27% | Potency [2] | Potency [3] | Potency [4]
